Measured values as given in PubChem BioAssay (NCI).
This is part of a sample that, as a whole, favours compounds with a hit. Of some 83,000 tested, about 20% had one in any assay.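 Note: values are percent growth. 100 is the growth of untreated cells, values between 100 and 0 indicate rising inhibition; between -100 and 0 indicates cell death.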 Activity calls are given as the source filed them.

System: M14 melanoma
Experiment: NCI-60 one-dose screen, 48 h (100 = growth as untreated, 0 = no growth, -100 = all killed)
Conditions: 10 µM unless noted
Experimental: Growth inhibition of the M14 human tumor cell line is measured as a screen for anti-cancer activity. Cells are grown in 96 well plates and exposed to the test compound for 48 hours. Compounds are tested at a single concentration, which is 10^-5 M for most compounds. The reported endpoint is percent growth (GI% or GIPRCNT), where numbers from 0 - 100% represent growth inhibition, and numbers from -100% - 0 represent cell death. For example, a value of 40 represents 60% growth inhibition. A value of 0 means no net growth occurred over the course of the experiment. A value of -40 indicates 40% of cells at the beginning of the experiment died by the end of the experiment. A value of -100 means all cells are dead at the end of the experiment.
NCI-60 Human Tumor Cell Lines Screen was performed using the standard one-dose NCI protocol, which is described in more detail at https://dtp.cancer.gov/discovery_development/nci-60/default.htm.
Compounds with GIPRCNT values below 10 were considered active. Activity score was based on GIPRCNT using the following formula: […]
Score is 0 for GIPRCNT values of 100 or above, 50 for GIPRCNT values of 0, and 100 for GIPRCNT values of -100.

| Compound | growth |
| --- | --- |
| CCOC(=O)c1c2c(n3ccc(NC(=O)OC(C)(C)C)cc13)C(=O)c1ncccc1C2=O | -55.8% (active) |
| COC(=O)c1ccc(CSc2nnc(-c3c(C)nc4ccc(C)cn34)o2)cc1 | 105% (inactive) |
| Nc1n[nH]c(-c2cc(Cl)ccc2O)c1-c1ccccc1 | 93.8% (inactive) |
| O=C(/C=C/c1cccc(O)c1)c1cccc(-n2cc(-c3ccc4ccccc4c3)[nH]c2=O)c1 | 16.2% (inactive) |
| COc1cc2nc(Cl)nc(Nc3ccc(S(=O)(=O)Nc4nccs4)cc3)c2cc1OC | 100% (inactive) |
| O=C(CC(SCc1ccccc1)c1ccccc1)c1ccccc1 (stereo not given) | 87% (inactive) |
| CC1CC2Oc3ccc(Cl)cc3C(=O)N2O1 (stereo not given) | 107% (inactive) |
| COc1ccccc1N1C(=O)/C(=C/C2=Cc3ccccc3OC2)SC1=S | 98.2% (inactive) |
| COc1ccc(/C=N/C2=C(C#N)C(c3ccc(OC)cc3)c3ccc4ccccc4c3O2)cc1 (stereo not given) | 69.7% (inactive) |
| CC(C)(C)OC(=O)Nc1ccc2c(c1)C(NC(=O)Nc1cccc(C#N)c1)CC(C)(C)O2 (stereo not given) | 47.5% (inactive) |
| CN(Cc1cnc2nc(N)nc(N)c2n1)c1ccc(C(=O)N[C@@H](CCc2nn[nH]n2)c2nn[nH]n2)cc1 | 29.8% (inactive) |
| COc1ccc(-c2nc(SCCC(C)C)nc(N/N=C\c3ccccc3O)c2C#N)cc1 | 98.3% (inactive) |
| C=C1C(=O)O[C@H]2[C@H]1CC/C(CNC(=O)/C=C/c1ccc(Cl)cc1Cl)=C\CC[C@@]1(C)O[C@@H]21 | -57.5% (active) |
| Cc1cc(NCCCCNc2ccnc3cc(Cl)ccc23)nc(Nc2ccc(C(=O)N3CCCC3)cc2)n1 | -73.9% (active) |
| Cc1cc(C(=O)c2ccccc2)c(C)c2c1[nH]c1ccc(Cl)cc12 | 19.6% (inactive) |
| COc1cc(C(=O)c2cc(C)c3[nH]c4ccc(Cl)cc4c3c2C)cc(OC)c1OC | 17.5% (inactive) |
| NC(=S)N/N=C/Cc1ccccc1 | 104% (inactive) |
| CN(C)CC1C(=O)O[C@H]2[C@H]1CC/C(COC(=O)c1cc3ccccc3[nH]1)=C\CC[C@@]1(C)O[C@@H]21 (stereo not given in full) | -62.3% (active) |
| COc1cc(-c2n/c(=C\c3c(O)[nH]c4ccc(Cl)cc34)cc3c2=Nc2ccccc2-3)cc(OC)c1OC | 0.836% (active) |
| Cc1ccc(-n2c(-c3ccccc3)c(-c3ccccc3)c3c(SCC(=O)n4[nH]c(N)cc4=O)ncnc32)cc1 | 94.3% (inactive) |

| Compound | growth |
| --- | --- |
| CC1(c2ccccc2)NC(=O)N(NC(=O)CSc2nc(-c3cccs3)nc3ccccc23)C1=O (stereo not given) | 109% (inactive) |
| COc1ccc2c(c1)C(=O)/C(=C/c1cccc(OCC(=O)Nc3nc(C)c(C)s3)c1)O2 | -44.4% (active) |
| COC(=O)[C@]12CC[C@@H](C)[C@H](C)[C@@H]1C1=CC[C@@H]3[C@@]4(C)C(C=O)=C[C@@](C)(COC(C)=O)[C@@H]4[C@H](O)C[C@@]3(C)[C@]1(C)CC2 | -43.3% (active) |
| NC(=N\N=C/c1cccc([N+](=O)[O-])c1)/C(N)=N\N=C/c1cccc([N+](=O)[O-])c1 | 92.8% (inactive) |
| C#Cc1cccc(NC(=O)c2ccc(NC(=O)CCl)cc2)c1 | -60.6% [8.25 µM] (active) |
| COc1ccc(-c2nc(SCC(=O)Nc3nc(-c4ccccc4)cs3)[nH]c(=O)c2C#N)cc1 | 89.6% (inactive) |
| c1ccc2cc3nc4cc5ccccc5cc4nc3cc2c1 | 101% (inactive) |
| CC(C)(C)C(CCc1ccc(Cl)cc1)N1CCN(C2CCCCC2)CC1 (stereo not given) | 31.9% (inactive) |
| Cc1cc(NCc2cc(Nc3ccnc4cc(Cl)ccc34)ccc2F)nc(N2CCCC2)n1 | -71.3% (active) |
| O=S(=O)(Nc1cccc(Cl)c1)c1ccc(-c2cnc(C3CC3)o2)cc1 | 16.2% (inactive) |
| O=C(O)CN1C(=O)CCC1=O | 111% (inactive) |
| Cc1cc(C)c2c(-c3nnc(N)s3)cc(=O)oc2c1 | 104% (inactive) |
| CN(C)c1ccc(-c2cc(-c3ccc(Nc4nc(Nc5ccc(Cl)cc5)nc(Nc5ccc(Cl)cc5)n4)cc3)no2)cc1 | 61.6% (inactive) |
| N#Cc1c(-c2ccccc2)cc(-c2ccc(Nc3nc(Nc4ccc(F)cc4)nc(Nc4ccc(F)cc4)n3)cc2)nc1N | 108% (inactive) |
| CN(C)CCCn1c(=O)c2ccccc2c2ccccc21 | 87.8% (inactive) |
| CC1=CN2C(=O)C3C4=C(CCCC4)SC3N=C2CN1c1c(C)cccc1C (stereo not given) | 96.6% (inactive) |
| O=C1/C(=C/c2ccc(F)cc2)C=C(c2ccccc2)N1CCc1ccccc1 | 46% (inactive) |
| COc1cc(C2NC(=O)c3ccccc3N2)ccc1OCCCCCOc1c(OC)cc(C2=NOC(c3cc(OC)c(OC)c(OC)c3)C2)cc1OC (stereo not given) | 84.3% (inactive) |
| CC/C=C\C[C@H](O)C/C=C1/C(=O)C=C[C@@H]1C/C=C\CCCC(=O)OC | -1.46% (active) |
| O=c1c2cc(F)ccc2sc2c(NCCCN3CCCC3)nc3ccccc3c12 | -64.2% (active) |
